Assay outcomes deposited in PubChem BioAssay by National Center for Advancing Translational Sciences (NCATS).
An excerpt weighted towards active compounds, which were near 0.87% of everything screened.
KAT2A inh: qHTS Assay for Inhibitors of GCN5L2; GCN5L2 HAT assay, ThioGlo1 CoA-SH fluorescence; Potency, µM (top dose mostly 58.9 µM), for the others: at the highest dose activity change, negative = inhibition, actives largely listed as inhibitors; hit rate 0.21% among 390,000; AID 504327, 2011
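ThioGlo1-coupled HAT assay: 20nM GCN5L2, 70uM acetyl-CoA, 75uM H3(1-25) peptide, pH 7.5. Fluorescence read at 340/540nm at start and after 20 min at room temperature.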
TDP1 block: qHTS Assay for Inhibitors of Tyrosyl-DNA Phosphodiesterase (TDP1) | recombinant TDP1, AlphaScreen DNA substrate cleavage | Potency, µM (doses to about 130 µM), without a hit: at the highest dose activity change, negative = inhibition, hits mostly inhibitors | AID 485290, 2010 | Tyrosyl-DNA phosphodiesterase 1 (Homo sapiens), Q9NUW8 | hit rate 0.28% among 350,000; further: nearly all actives have a fitted effect of over 40% in size
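Recombinant human Tdp1 (E. coli-expressed, 1 nM final) preincubated with compounds 15 min at room temperature, then 5'-biotin/3'-phosphotyrosine-FITC DNA substrate (15 nM final) added for 5 min. AlphaScreen beads (10 ug/ml final) added 10 min; cleavage lowers signal.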
RECQ1 inh: qHTS Assay for Inhibitors of RecQ-Like Dna Helicase 1 (RECQ1). ATP-dependent DNA helicase Q1 (Homo sapiens), P46063. RECQ1 DNA unwinding, red fluorescence kinetic read. AID 2549, 2010. Potency, µM (doses to about 57.3 µM), for inactives: at the top dose activity, negative = inhibition, hits mostly inhibitors. hit rate 0.54% among 240,000;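 further: plate controls were vehicle for no effect and no enzyme for full effect; nearly all actives have a fitted effect of over 30% in size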
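RECQ1T1 50 nM; forked duplex (20 bp + 30-nt ss tails) 200 nM, ATP 2 mM final; pH 8.0, 2 mM MgCl2, 2.5 ug/ml poly(dI-dC); 15 min compound preincubation; discontinuous kinetic read over 2 h at RT.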
BLM helicase inh: qHTS Assay for Inhibitors of Bloom's syndrome helicase (BLM); RecQ-like DNA helicase BLM (Homo sapiens), P54132; recombinant BLM DNA unwinding, fluorescence dequenching; Potency, µM (titrated, usually from 56.1 µM), for the others: at the top dose activity change, negative = inhibition, usual class: inhibitors; hit rate 0.2% among 350,000; AID 2528, 2010;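 further: plate controls were vehicle for no effect and no enzyme for full effect; nearly all actives have a fitted effect of over 35% in size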
APE1 inh: qHTS Assay for Inhibitors of the Human Apurinic/apyrimidinic Endonuclease 1 (APE1); hit rate 0.35% among 350,000; recombinant APE1, TAMRA/BHQ-2 abasic DNA cleavage fluorescence; Potency, µM (highest dose often 65.8 µM), without a hit: at the highest dose activity change, negative = inhibition, usual class: inhibitors;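 further: plate controls were vehicle for no effect and reference inhibitor for full effect; nearly all actives have a fitted effect of over 55% in size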
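Quantitative HTS: incision of a TAMRA/BHQ-2 double-stranded substrate bearing a tetrahydrofuran abasic site by 0.75 nM APE1 raises fluorescence. Substrate 50 nM final, added after 15 min compound preincubation at room temperature; progress as third-minus-first kinetic read difference.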
An asterisk follows results filed as active; i = inactive; ? = inconclusive; . = not tested or not shown; ! = not active in a repeat; [ ] = dose if it differs, or a comment. The call rests on the fitted dose curve; in most records, active means well fitted curve in the direction sought with a large enough effect; inconclusive means small, poorly fitted or top-dose-only effect, or another doubt; inactive means no such curve, though single readings can be large; an effect the other way counts as inactive or inconclusive. Unless noted, on the % scale 0 is the no-effect control and ±100 the full control effect; potency means the concentration at half of the fitted maximal effect.

SMILES | KAT2A inh | TDP1 block | RECQ1 inh | BLM helicase inh | APE1 inh
O=C(c1ccc([N+](=O)[O-])cc1)N1CCN(C(=O)c2ccco2)CC1 | -4% | -1% | 28% | 2% | 1%
O=C1c2c([N+](=O)[O-])cc([N+](=O)[O-])cc2S(=O)N1Cc1ccccc1 (configuration not stated) | 28µM* | 10% | -5% | -12% | 10%
Cn1c(/C=C/c2ccccc2)nc2ccccc21 | -5% | 0% | -4% | 0% | 2%
CCCCCCCCCCCCCCCCCCc1ccc(C(=O)/C=C\C(=O)O)cc1 | 2.8µM* | ? | 3% | -8% | ?
COC(=O)c1ccc2c(c1)C(C)(C)C(/C=C/c1ccc(O)cc1)=[N+]2C | -26% | 6% | 13µM* | -1% | ?
CCOc1ccccc1C(=O)Nc1c(C(=O)Nc2ccc(F)cc2)oc2ccccc12 | -8% | 9% | . | -13% | .
O=C1C=C(c2ccc3cc[nH]c3c2)C[C@@H](c2ccc3c(c2)OCO3)C1 | -20% | ? | . | . | 12µM*
COc1cccc(-n2c(SCC(=O)Nc3nccs3)nnc2-c2ccoc2C)c1 | 0% | 5% | i | 4% | 4%
NC(=O)C1CCN(c2nc(-c3ccccc3)cs2)CC1 | . | . | . | . | 2%
CC(=O)Nc1ccc2c3c(cccc13)C(=O)N(c1ccccc1)C2=O | 22µM* | 1% | -5% | -2% | -3%
O=c1c2ccccc2nc2sc(Nc3ccc(F)cc3)nn12 | -2% | 56µM* | . | . | ?
O=C1CCc2cc(S(=O)(=O)Nc3cc(F)cc(Cl)c3)c(F)cc2N1 | . | -1% | . | . | .
O=C1[C@@H]2[C@H]3[C@H](O)[C@H](O)C/C(=N/OCc4ccccc4)[C@H]3CC[C@H]2C(=O)N1c1ccc(F)cc1F | . | 6%[21 µM] | 15%[11.5 µM] | 0%[12.4 µM] | 12%[12.4 µM]
Cc1ccc(-c2csc(NC(=O)CSc3nc4ccccc4[nH]3)n2)cc1 | 34% | 4% | -8% | -4% | 0%
O=c1cc(-c2ccc(O)cc2)oc2cc(O)cc(O)c12 | -21% | 7% | -11% | -10% | 25µM*!
Cc1cc(N2C(=O)C3C4C=CC(C4)C3C2=O)ccc1NC(=O)c1cccs1 (configuration not stated) | -12% | 13µM* | -23% | -11% | ?
COCCN(C(=O)COC(=O)/C=C/c1ccc(C)o1)c1c(N)n(Cc2ccccc2)c(=O)[nH]c1=O | -4% | 4% | . | -2% | 49%
Oc1cccc(/C=N/NC(=S)NCCN2CCOCC2)c1O | -13% | 5% | 13µM* | -1% | ?
C=C(C(=O)OCC)C(=O)c1ccccc1 | . | 4% | -4% | 6% | 18%
CC(C)C(C)(C#N)NC(=O)CSc1nc2scc(-c3ccco3)c2c(=O)n1-c1ccccc1 (configuration not stated) | -4% | . | 20µM* | ? | ?
COc1ccc(-c2nc3ccc(Cl)cc3c(=O)n2Cc2ccccc2)cc1COc1ccc(NC(C)=O)cc1 | . | 0% | . | . | .
CCNc1ncc2nc(-c3cccs3)c(=O)n(CCC#N)c2n1 | 7.1µM* | . | -10% | -12% | -5%
Nc1c(C(=O)Nc2ccc(Br)cc2)sc2nc(-c3ccco3)ccc12 | -23% | 3% | -22% | -21% | -14%
O=C(Nc1cccc(N2C(=O)C3C4C=CC(C4)C3C2=O)c1)c1cccs1 (configuration not stated) | -7% | 0% | -9% | -4% | 8%
N.N.O=C(O)C1(C(=O)O)CCC1.[Pt] | . | . | -29% | 0% | 6.3µM*
SMILES | KAT2A inh | TDP1 block | RECQ1 inh | BLM helicase inh | APE1 inh
Cc1ccc(NC(=O)CSc2nc3ccccc3n2CC(=O)N(C)C2CCCCC2)cc1C | -16% | 9% | . | -2% | .
CCCSc1nnc(NC(=O)CSc2sc3c(O)cc(=O)[nH]c3c2C#N)s1 | ? | 0% | . | 22µM* | 64%[12.4 µM]
CS(=O)(=O)C1=NN2C(=N)/C(=C\c3ccc(OC(=O)c4ccco4)cc3)C(=O)N=C2S1 | -12% | 50µM* | . | -15% | -39%
COC(=O)c1cc(C)nc2c1C(=O)C(=O)C=C2N1CCOCC1 | -17% | -4% | . | 8.9µM* | -8%
O=C(C[C@@H]1C/C=C\C[C@H](Cc2ccc(F)cc2)C(=O)OC[C@@H](Cc2c[nH]c3ccccc23)NC1=O)NCCO | 0% | -1% | . | . | 12µM*
O=C(O)CN1C(=O)/C(=C/c2ccc(N3CCCCC3)o2)SC1=S | -19% | 50µM* | -3% | -3% | 1%
O=C(COC(=O)c1ccc([N+](=O)[O-])s1)NCc1ccc(F)cc1 | -3% | 3% | -7% | -18% | 32µM*
Cc1c(P(=S)(c2ccccc2)c2ccccc2)c2ccccc2n1Cc1ccccc1 | . | 0% | . | . | .
Cc1ccc(/C(N)=N/OC(=O)CCCc2ccccc2)cc1 | -19% | 50µM* | . | -2% | 12%
CCN(CC)c1ccc2c(-c3ccc(S(=O)(=O)O)cc3S(=O)(=O)[O-])c3ccc(=[N+](CC)CC)cc-3oc2c1 | ? | . | . | 25µM* | 27µM*
CC(=O)OC[C@H]1O[C@@H](O/N=C(\C)CCN2CCc3nc(-c4ccccc4)c(-c4ccccc4)cc3C2)[C@H](OC(C)=O)[C@@H](OC(C)=O)[C@H]1OC(C)=O | . | 2%[21 µM] | i[11.5 µM] | 1%[12.4 µM] | -8%[12.4 µM]
CN(CC(=O)Nc1cccc(F)c1)C(=O)c1cccc(-n2cccc2)c1 | ? | . | . | . | 3.4µM*
Cc1nn(-c2ccccc2)c(C)c1C(=O)NCc1cccs1 | 1% | -2% | -6% | 2% | ?
CCCc1cc(=O)[nH]c(SCC(=O)Nc2ccc3c(c2)CCC3)n1 | ? | 3% | -8% | 0% | -1%
N=C(CC(O)COc1ccccc1-c1ccccc1)N1CCCCC1 (configuration not stated) | -6% | 8% | -19% | -9% | 10µM*!
N[C@@H]1CCN(O)C1=O | -3% | -8% | -2% | -11% | 3.5µM*!
CC(=O)c1ccccc1NC(=O)COC(=O)CCC1CCCC1 | -7% | 79µM* | . | . | 22%
O=C(O)/C=C/c1cccc(B(O)O)c1 | . | 7% | -1% | 1% | -4%
Cc1ccc(S(=O)(=O)Oc2ccc(N=Nc3ccc(-c4ccc(N=Nc5c(O)ccc6cc(S(=O)(=O)O)cc(S(=O)(=O)O)c56)c(C)c4)cc3C)cc2)cc1 | . | 25% | 25µM* | . | 35µM*
COc1cccc(Cn2ncc3c4sc(B(O)O)cc4n(C)c3c2=O)c1 | 6% | . | . | . | 9.5µM*
